Results published in PubChem BioAssay (Tox21).
Values joined by “and” are separate entries in the source; they are usually repeats but may differ in a detail not shown here. Identical values can stand only once. Records with an inconclusive call do not appear. A call without a number means that no potency is given here. Active and inactive are the calls of the source. Calls follow the shape of the dose curve; as a rule, active = well fitted cell-killing curve with a large enough effect in the repeat runs; inconclusive = weak or mixed curves; inactive = no such curve, though single readings can be large or run the other way.

experiment: qHTS assay for identifying genotoxic compounds that show differential cytotoxicity against isogenic chicken DT40 cell lines with known DNA damage response pathways - Rad54/Ku70 mutant cell line (AID 743015); conditions: DT40 Rad54/Ku70 mutant viability, CellTiter-Glo, 40 h; series mostly up to 66.8 µM; also: nearly all actives have a fitted effect of over 60% in size
Description: National Center for Advancing Translational Sciences [NCATS]
NIH Chemical Genomics Center [NCGC]
U.S. Environmental Protection Agency [EPA]
National Institutes of Environmental Health Sciences [NIEHS]
National Toxicology Program [NTP]
U.S. Food and Drug Administration [FDA]
DNA repair pathways play a critical role in cellular homeostasis by repairing DNA damage induced by endogenous processes and xenobiotics. Isogenic chicken DT40 cell lines deficient in different DNA repair pathways can be used to identify genotoxic compounds and aid in characterizing the nature of the DNA damage induced. Two DNA repair-deficient cell lines with disrupted genes, Rad54/Ku70 or Rev3, were used to screen the Tox21 10K compound library. Possible genotoxicity was based on the presence of a significant increase in cytotoxicity in one or more of the DNA repair-deficient cell lines compared to that observed in the parental DNA repair-proficient cell line. CellTiter Glo viability assay (Promega, Madison, WI) was used to measure cell viability in these cells after compound treatment. This assay includes the data from the Rad54/Ku70 mutant cell line.
Tox21 Assay Protocol Summary:
300 DT40 mutant cells in 5 uL/well were dispensed into white, solid-bottom 1536-well plates using a Multidrop Combi (ThermoFisher Scientific, Waltham, MA) dispenser. After the assay plates were incubated at 37 C/5% CO2 for approximately 0.5 hour, 23 nL of compounds dissolved in DMSO, positive controls or DMSO only was transferred into the assay plate by a pintool work station (Kalypsys, San Diego, CA). The assay plates were incubated at 37 C/5% CO2 for 40 hours. After 5 uL per well of CellTiter-Glo reagent was added into each well of the assay plates, the plates were incubated for 30 min at room temperature and the luminescence intensity of the plates was measured using a ViewLux (PerkinElmer, Shelton, CT) plate reader.
Potency is read from the fitted curve at half-maximal effect.

SMILES | Potency
CCOP(=S)(S)OCC | inactive
[Cl-].[Cl-].[Hg+2] | 1.68 µM (active) and 1.36 µM (active) and 217 nM (active)
Cc1nnc(-c2ccccc2)c(=O)n1N | inactive
CCCBr | inactive
O=C(N/N=C/c1ccc([N+](=O)[O-])o1)c1cc([N+](=O)[O-])cc([N+](=O)[O-])c1O | inactive
O=C(NCNC(=O)NC1C(=O)NC(=O)N1CO)NC1C(=O)NC(=O)N1CO (stereo not given) | inactive
O=S(=O)(Cl)Cl | inactive
COc1ccc(C(O)(c2cncnc2)C2CC2)cc1 (stereo not given) | inactive
OCC1CO1 (stereo not given) | inactive
CCCN(CCOc1c(Cl)cc(Cl)cc1Cl)C(=O)n1ccnc1 | 49.6 µM (active) and 27.3 µM (active)
CCCCCl | inactive
Nc1cc(Cl)cc(C(=O)O)c1Cl | inactive
O=C([O-])c1ccccn1.O=C([O-])c1ccccn1.O=C([O-])c1ccccn1.[Cr+3] | inactive
O=P(OCC(Br)CBr)(OCC(Br)CBr)OCC(Br)CBr (stereo not given) | 25.9 µM (active)
CC(C)c1ccc(OP(=O)(Oc2ccc(C(C)C)cc2)Oc2ccc(C(C)C)cc2)cc1 | 69.1 µM (active) and 54.5 µM (active) and 21.7 µM (active)
C=CCOCC1CO1 (stereo not given) | inactive
CC(C)[C@@H](C(=O)O[C@@H](C#N)c1cccc(Oc2ccccc2)c1)c1ccc(Cl)cc1 | 30.6 µM (active)
O=C(O)C(F)(F)C(F)(F)C(F)(F)C(F)(F)C(F)(F)C(F)(F)C(F)(F)C(F)(F)F | inactive
COc1ccc(C(=O)c2c(C)n(CCN3CCOCC3)c3ccccc23)cc1 | 29.8 µM (active)
CCC(C)(C)O | inactive

SMILES | Potency
O=C(O)C(Cl)(Cl)Br | inactive
CC[N+]1(CCOC(=O)C(O)(c2ccccc2)c2ccccc2)CCCCC1 | inactive
CCOC(=O)c1cn2nc(OP(=S)(OCC)OCC)cc2nc1C | 38.6 µM (active)
COC(=O)Cc1ccccc1 | inactive
CCCCCCCCCCCCN(C)C | inactive
CC(C)(C)N(NC(=O)c1ccc(Cl)cc1)C(=O)c1ccccc1 | 43 µM (active)
COc1ccc2c(c1OC)C(=O)O[C@H]2[C@@H]1c2cc3c(cc2CCN1C)OCO3 | inactive
CCOP(=O)(O)C(N)=O | inactive
ClCc1ccccc1Cl | inactive
NP(N)(=O)NC(=O)c1ccc(F)cc1 | inactive
Clc1ccc(Cl)c(Cl)c1 | inactive
COP(=O)(OC)OC(Br)C(Cl)(Cl)Br (stereo not given) | 38.6 µM (active) and 21.7 µM (active)
CCC(C)(C)c1ccc(O)c(C(C)(C)CC)c1 | 53.9 µM (active) and 24.3 µM (active)
CCOC(=O)C1OC1(C)c1ccccc1 (stereo not given) | inactive
OC[P+](CO)(CO)CO | inactive
FC(F)OC(F)(F)C(F)Cl (stereo not given) | inactive
O=C(O)c1cc(I)cc(I)c1I | inactive
O=C=NC1CCCCC1 | inactive
CCCC[P+](CC)(CCCC)CCCC (tested in a mixture with another compound) | 12.3 µM (active)
COC1CC(=C(c2cccs2)c2cccs2)C[N+](C)(C)C1 (stereo not given) | 29.8 µM (active)
